Test results published in PMC7862700, “An all-to-all approach to the identification of sequence-specific readers for epigenetic DNA modifications on cytosine”.

Experiments:
Assay in all cases: DAPPL (digital affinity profiling via proximity ligation, sequencing); 10 mM Tris-HCl pH 7.5, 50 mM NaCl, 1 mM DTT, 4% glycerol, room temperature, 30 min; GST-TFs on glutathione beads, 16-mer random dsDNA library, 0.1% formaldehyde crosslink after washing; high values mean tight binding
FEV = biological target: T1, FEV (Homo sapiens, UniProt Q99581 1-238); conditions: protein: recombinant; tags: N-terminal GST; dsDNA, one strand shown
T1 sequence: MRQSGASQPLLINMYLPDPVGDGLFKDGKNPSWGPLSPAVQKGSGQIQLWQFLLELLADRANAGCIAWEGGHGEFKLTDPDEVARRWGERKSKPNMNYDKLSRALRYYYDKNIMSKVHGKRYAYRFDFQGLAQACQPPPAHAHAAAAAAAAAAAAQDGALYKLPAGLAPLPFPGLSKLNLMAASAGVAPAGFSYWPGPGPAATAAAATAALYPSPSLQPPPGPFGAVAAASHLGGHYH
Method in brief: (§1)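 Binding signal is each hexamer's read frequency for a factor divided by its frequency in the tag-only sample. The factors were GST-fused human transcription factors from yeast, captured on glutathione beads, DNA-barcoded and pooled with that sample. Pools were incubated with 200 nmole of a random double-stranded 16-mer DNA library in Tris/NaCl/DTT/glycerol buffer at room temperature for 30 min, then washed, crosslinked with 0.1% formaldehyde, proximity-ligated with BsaI/T4 ligase (1 h, 37 °C), PCR-amplified and sequenced on an Illumina NextSeq500.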

ETV5 = ETV5 (Homo sapiens, UniProt P41161 1-510); conditions: protein: recombinant; tags: N-terminal GST; dsDNA, one strand shown
Method in brief: as §1

HSF1 = HSF1 (Homo sapiens, UniProt Q00613 1-529); conditions: protein: recombinant; tags: N-terminal GST; chain copies: 3; dsDNA, one strand shown
Method in brief: as §1

ELF4 = ELF4 (Homo sapiens, UniProt Q99607 1-663); conditions: protein: recombinant; tags: N-terminal GST; dsDNA, one strand shown
Method in brief: as §1

ELK4 = biological target: T2, ELK4 (Homo sapiens, UniProt P28324-2 1-405); conditions: protein: recombinant; tags: N-terminal GST; dsDNA, one strand shown
T2 sequence: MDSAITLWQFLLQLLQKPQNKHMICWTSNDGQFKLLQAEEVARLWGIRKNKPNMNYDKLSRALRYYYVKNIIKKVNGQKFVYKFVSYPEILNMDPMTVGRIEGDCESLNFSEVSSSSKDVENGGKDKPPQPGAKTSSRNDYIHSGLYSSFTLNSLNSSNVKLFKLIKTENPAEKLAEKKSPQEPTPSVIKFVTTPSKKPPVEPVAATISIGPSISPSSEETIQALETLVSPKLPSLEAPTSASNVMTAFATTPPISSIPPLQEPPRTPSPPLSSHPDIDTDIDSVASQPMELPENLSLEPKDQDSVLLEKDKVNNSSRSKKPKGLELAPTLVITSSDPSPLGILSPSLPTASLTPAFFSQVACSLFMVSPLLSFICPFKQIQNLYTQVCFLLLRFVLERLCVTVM
Method in brief: as §1

ELF3 = biological target: T3, ELF3 (Homo sapiens, UniProt P78545 1-371); conditions: protein: recombinant; tags: N-terminal GST; dsDNA, one strand shown
T3 sequence: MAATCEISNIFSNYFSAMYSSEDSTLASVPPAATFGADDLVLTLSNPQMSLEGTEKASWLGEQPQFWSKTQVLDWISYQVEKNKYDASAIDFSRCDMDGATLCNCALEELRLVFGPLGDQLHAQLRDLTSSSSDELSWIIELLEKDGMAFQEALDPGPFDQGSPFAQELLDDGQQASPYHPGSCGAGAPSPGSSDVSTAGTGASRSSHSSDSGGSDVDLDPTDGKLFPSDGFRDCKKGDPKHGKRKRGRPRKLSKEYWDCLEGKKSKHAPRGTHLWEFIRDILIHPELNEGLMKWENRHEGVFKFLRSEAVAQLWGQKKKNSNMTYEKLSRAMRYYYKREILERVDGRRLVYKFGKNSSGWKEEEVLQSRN
Method in brief: as §1

ETV1 = ETV1 (Homo sapiens, UniProt P50549 1-477); conditions: protein: recombinant; tags: N-terminal GST; dsDNA, one strand shown
Method in brief: as §1

ERF = biological target: T4, ERF (Homo sapiens, UniProt P50548 1-548); conditions: protein: recombinant; tags: N-terminal GST; dsDNA, one strand shown
T4 sequence: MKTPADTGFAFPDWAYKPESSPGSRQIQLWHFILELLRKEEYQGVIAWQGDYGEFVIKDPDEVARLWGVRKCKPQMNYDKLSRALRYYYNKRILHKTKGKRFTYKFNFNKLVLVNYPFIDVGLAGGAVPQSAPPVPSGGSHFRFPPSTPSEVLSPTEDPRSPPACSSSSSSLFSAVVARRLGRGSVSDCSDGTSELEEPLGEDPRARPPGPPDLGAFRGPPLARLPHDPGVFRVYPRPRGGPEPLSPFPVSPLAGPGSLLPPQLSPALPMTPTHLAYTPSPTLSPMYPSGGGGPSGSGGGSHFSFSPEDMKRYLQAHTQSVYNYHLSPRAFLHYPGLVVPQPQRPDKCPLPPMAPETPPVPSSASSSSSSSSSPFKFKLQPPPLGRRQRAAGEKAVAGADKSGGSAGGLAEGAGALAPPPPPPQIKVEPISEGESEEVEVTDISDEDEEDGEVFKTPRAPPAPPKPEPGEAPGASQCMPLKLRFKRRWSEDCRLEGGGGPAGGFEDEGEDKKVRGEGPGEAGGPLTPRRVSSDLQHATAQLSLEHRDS
Method in brief: as §1

ETV3L = biological target: T5, ETV3L (Homo sapiens, UniProt Q6ZN32 1-361); conditions: protein: recombinant; tags: N-terminal GST; dsDNA, one strand shown
T5 sequence: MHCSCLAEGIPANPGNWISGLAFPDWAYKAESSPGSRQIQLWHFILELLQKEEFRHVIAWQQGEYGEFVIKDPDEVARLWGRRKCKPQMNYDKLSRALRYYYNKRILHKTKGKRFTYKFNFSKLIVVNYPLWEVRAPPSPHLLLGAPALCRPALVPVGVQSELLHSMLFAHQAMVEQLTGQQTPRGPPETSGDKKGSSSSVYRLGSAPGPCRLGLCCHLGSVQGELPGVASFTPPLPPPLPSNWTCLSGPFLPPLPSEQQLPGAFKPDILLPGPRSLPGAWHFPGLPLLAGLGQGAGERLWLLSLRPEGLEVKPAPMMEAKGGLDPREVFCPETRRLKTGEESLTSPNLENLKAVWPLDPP
Method in brief: as §1

ETS2 = biological target: T6, ETS2 (Homo sapiens, UniProt P15036 1-469); conditions: protein: recombinant; tags: N-terminal GST; dsDNA, one strand shown
T6 sequence: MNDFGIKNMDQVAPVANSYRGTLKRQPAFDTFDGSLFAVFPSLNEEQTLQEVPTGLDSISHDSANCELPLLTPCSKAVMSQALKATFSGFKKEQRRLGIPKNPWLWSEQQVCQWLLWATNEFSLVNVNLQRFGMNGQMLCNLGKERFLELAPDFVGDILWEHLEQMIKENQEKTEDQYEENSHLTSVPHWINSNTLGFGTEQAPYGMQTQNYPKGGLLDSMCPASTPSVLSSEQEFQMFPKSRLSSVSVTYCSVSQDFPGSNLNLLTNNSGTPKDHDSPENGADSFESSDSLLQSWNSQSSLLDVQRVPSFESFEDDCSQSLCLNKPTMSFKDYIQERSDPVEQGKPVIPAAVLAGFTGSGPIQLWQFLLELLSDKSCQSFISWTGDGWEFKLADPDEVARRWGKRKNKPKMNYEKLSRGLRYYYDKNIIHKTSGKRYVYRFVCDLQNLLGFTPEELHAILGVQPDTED
Method in brief: as §1

SPDEF = biological target: T7, SPDEF (Homo sapiens, UniProt O95238 1-335); conditions: protein: recombinant; tags: N-terminal GST; dsDNA, one strand shown
T7 sequence: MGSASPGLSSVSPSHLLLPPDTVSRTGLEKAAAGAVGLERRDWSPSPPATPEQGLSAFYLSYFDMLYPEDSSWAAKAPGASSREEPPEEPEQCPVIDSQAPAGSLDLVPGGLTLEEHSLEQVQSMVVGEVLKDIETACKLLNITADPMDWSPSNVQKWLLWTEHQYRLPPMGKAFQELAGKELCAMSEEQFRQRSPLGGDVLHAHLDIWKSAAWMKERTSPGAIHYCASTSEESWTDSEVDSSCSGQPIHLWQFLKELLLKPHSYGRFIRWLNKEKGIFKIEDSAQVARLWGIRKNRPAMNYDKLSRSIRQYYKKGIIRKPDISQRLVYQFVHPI
Method in brief: as §1

ETV7 = biological target: T8, ETV7 (Homo sapiens, UniProt Q9Y603 1-341); conditions: protein: recombinant; tags: N-terminal GST; dsDNA, one strand shown
T8 sequence: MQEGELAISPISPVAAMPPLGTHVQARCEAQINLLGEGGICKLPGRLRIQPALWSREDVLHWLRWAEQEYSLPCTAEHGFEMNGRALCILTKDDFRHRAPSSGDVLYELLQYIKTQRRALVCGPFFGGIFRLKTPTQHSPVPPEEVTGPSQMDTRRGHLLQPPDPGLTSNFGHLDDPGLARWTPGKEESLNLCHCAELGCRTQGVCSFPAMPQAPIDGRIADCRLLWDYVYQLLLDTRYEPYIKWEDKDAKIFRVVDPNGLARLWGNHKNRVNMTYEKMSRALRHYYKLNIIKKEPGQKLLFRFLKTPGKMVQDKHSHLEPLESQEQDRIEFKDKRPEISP
Method in brief: as §1

ELF5 = biological target: T9, ELF5 (Homo sapiens, UniProt Q9UKW6-2 1-255); conditions: protein: recombinant; tags: N-terminal GST; dsDNA, one strand shown
T9 sequence: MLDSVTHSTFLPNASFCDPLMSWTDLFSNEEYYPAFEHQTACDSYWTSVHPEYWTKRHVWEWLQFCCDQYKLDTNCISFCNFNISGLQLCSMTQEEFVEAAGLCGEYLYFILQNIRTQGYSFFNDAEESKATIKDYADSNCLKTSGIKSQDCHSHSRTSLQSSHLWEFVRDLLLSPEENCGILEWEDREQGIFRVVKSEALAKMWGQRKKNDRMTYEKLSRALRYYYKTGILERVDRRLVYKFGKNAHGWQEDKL
Method in brief: as §1

ETV3 = biological target: T10, ETV3 (Homo sapiens, UniProt P41162-2 1-143); conditions: protein: recombinant; tags: N-terminal GST; dsDNA, one strand shown
T10 sequence: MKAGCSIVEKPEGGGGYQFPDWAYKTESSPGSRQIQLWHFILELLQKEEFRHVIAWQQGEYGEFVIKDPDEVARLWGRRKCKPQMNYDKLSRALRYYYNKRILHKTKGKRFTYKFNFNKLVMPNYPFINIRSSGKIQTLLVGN
Method in brief: as §1

ETV6 = ETV6 (Homo sapiens, UniProt P41212 1-452); conditions: protein: recombinant; tags: N-terminal GST; dsDNA, one strand shown
Method in brief: as §1

CRX = CRX (Homo sapiens, UniProt O43186 1-299); conditions: protein: recombinant; tags: N-terminal GST; dsDNA, one strand shown
Method in brief: as §1

Chain of ETV5 (P41161 whole entry): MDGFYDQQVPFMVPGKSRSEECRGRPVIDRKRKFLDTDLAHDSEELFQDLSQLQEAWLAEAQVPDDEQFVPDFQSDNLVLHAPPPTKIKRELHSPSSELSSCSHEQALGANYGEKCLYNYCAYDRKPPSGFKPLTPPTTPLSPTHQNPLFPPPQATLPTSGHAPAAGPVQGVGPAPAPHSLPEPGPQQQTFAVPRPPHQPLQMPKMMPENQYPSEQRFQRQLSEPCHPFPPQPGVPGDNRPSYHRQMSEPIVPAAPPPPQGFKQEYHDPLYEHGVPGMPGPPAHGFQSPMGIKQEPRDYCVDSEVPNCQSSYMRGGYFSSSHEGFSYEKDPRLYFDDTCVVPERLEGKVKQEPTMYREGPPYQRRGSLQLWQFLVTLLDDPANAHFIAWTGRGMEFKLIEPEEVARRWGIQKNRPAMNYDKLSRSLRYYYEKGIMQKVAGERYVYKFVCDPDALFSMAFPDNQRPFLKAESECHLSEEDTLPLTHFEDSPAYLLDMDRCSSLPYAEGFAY
Chain of HSF1 (Q00613 whole entry): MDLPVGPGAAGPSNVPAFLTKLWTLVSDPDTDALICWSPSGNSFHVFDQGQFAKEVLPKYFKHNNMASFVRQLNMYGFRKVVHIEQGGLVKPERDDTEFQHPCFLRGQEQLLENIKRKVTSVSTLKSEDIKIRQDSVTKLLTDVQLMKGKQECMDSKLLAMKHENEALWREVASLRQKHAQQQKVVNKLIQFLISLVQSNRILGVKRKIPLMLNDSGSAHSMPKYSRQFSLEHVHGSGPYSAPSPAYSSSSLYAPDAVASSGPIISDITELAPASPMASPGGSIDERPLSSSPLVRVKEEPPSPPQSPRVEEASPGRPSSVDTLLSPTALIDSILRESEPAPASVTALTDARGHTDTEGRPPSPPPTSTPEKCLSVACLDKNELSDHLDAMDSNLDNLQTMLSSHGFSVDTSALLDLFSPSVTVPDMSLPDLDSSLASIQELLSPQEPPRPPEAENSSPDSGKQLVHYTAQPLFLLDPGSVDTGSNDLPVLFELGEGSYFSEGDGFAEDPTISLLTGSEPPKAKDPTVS
Chain of ETV6 (P41212 whole entry): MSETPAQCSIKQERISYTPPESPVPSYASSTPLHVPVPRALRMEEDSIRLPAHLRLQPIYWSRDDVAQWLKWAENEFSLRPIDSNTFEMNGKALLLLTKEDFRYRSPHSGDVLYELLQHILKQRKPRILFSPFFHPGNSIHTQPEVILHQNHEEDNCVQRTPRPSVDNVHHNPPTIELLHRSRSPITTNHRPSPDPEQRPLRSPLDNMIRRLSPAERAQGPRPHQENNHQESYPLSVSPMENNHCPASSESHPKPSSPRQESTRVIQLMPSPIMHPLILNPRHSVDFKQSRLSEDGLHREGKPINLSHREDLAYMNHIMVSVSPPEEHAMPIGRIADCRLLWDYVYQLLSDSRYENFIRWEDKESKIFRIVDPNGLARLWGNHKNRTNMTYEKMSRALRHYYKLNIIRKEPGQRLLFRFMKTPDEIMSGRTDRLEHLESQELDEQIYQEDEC
Chain of ELF4 (Q99607 whole entry): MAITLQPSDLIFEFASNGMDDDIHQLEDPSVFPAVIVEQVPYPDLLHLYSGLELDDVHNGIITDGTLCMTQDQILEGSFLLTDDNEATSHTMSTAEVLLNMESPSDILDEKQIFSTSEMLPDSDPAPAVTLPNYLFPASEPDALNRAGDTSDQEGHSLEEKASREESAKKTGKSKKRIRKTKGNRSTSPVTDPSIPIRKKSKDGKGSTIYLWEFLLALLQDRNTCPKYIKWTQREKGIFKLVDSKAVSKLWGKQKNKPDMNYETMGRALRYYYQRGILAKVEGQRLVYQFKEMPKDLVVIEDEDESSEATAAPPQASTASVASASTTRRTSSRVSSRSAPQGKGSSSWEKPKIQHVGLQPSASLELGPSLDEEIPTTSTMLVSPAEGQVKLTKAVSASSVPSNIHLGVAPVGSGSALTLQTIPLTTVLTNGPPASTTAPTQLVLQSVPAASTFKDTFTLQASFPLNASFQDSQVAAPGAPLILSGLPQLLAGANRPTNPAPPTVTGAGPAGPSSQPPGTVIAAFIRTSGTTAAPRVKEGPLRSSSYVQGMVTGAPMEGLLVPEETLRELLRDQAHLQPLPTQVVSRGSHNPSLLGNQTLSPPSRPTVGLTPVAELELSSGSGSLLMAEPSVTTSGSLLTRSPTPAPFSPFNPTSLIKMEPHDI
Chain of ETV1 (P50549 whole entry): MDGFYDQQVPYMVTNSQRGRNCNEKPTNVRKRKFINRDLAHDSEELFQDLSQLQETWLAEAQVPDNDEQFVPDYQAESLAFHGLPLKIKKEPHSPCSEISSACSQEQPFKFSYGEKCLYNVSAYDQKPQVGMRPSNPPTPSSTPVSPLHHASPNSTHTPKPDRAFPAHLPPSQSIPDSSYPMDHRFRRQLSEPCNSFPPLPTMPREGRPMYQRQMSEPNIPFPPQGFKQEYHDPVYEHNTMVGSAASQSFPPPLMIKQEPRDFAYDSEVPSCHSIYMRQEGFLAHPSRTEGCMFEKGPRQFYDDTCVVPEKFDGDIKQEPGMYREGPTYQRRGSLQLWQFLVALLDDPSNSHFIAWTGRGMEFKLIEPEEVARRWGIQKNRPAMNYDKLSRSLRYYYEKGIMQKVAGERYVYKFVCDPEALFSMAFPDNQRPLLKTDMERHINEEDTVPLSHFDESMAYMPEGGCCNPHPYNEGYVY
Chain of CRX (O43186 whole entry): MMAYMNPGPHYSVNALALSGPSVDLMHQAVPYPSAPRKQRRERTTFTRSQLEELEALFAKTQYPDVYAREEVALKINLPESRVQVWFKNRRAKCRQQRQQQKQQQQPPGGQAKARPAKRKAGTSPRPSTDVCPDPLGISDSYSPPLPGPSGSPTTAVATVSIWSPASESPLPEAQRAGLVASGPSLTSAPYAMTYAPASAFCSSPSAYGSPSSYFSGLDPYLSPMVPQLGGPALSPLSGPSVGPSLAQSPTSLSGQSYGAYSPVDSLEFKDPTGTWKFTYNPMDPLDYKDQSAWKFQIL

## GAATTG
FEV
  binding signal: 1.11 fold enrichment (6-mer frequency, TF over GST control)
ETV5
  binding signal: 1.18 fold enrichment (6-mer frequency, TF over GST control)
HSF1
  binding signal: 1.06 fold enrichment (6-mer frequency, TF over GST control)
ELF4
  binding signal: 1.11 fold enrichment (6-mer frequency, TF over GST control)
ELK4
  binding signal: 1.04 fold enrichment (6-mer frequency, TF over GST control)
ELF3
  binding signal: 1.17 fold enrichment (6-mer frequency, TF over GST control)
ETV1
  binding signal: 1.15 fold enrichment (6-mer frequency, TF over GST control)
ERF
  binding signal: 1.1 fold enrichment (6-mer frequency, TF over GST control)
ETV3L
  binding signal: 1.07 fold enrichment (6-mer frequency, TF over GST control)
ETS2
  binding signal: 1.13 fold enrichment (6-mer frequency, TF over GST control)
SPDEF
  binding signal: 1.14 fold enrichment (6-mer frequency, TF over GST control)
ETV7
  binding signal: 1.22 fold enrichment (6-mer frequency, TF over GST control)
ELF5
  binding signal: 1.13 fold enrichment (6-mer frequency, TF over GST control)
ETV3
  binding signal: 1.03 fold enrichment (6-mer frequency, TF over GST control)
ETV6
  binding signal: 1.06 fold enrichment (6-mer frequency, TF over GST control)

## AGGGCT
FEV
  binding signal: 1.03 fold enrichment (6-mer frequency, TF over GST control)
ETV5
  binding signal: 1.06 fold enrichment (6-mer frequency, TF over GST control)
HSF1
  binding signal: 1.03 fold enrichment (6-mer frequency, TF over GST control)
ELF4
  binding signal: 1.07 fold enrichment (6-mer frequency, TF over GST control)
ELK4
  binding signal: 1.02 fold enrichment (6-mer frequency, TF over GST control)
CRX
  binding signal: 1.26 fold enrichment (6-mer frequency, TF over GST control)
ETV1
  binding signal: 1.11 fold enrichment (6-mer frequency, TF over GST control)
ERF
  binding signal: 1.1 fold enrichment (6-mer frequency, TF over GST control)
ETV3L
  binding signal: 1.06 fold enrichment (6-mer frequency, TF over GST control)
ETS2
  binding signal: 1.02 fold enrichment (6-mer frequency, TF over GST control)
ETV7
  binding signal: 1.12 fold enrichment (6-mer frequency, TF over GST control)
ELF5
  binding signal: 1.05 fold enrichment (6-mer frequency, TF over GST control)
ETV3
  binding signal: 1.06 fold enrichment (6-mer frequency, TF over GST control)
ETV6
  binding signal: 1.09 fold enrichment (6-mer frequency, TF over GST control)

## GGTAAT
FEV
  binding signal: 1.09 fold enrichment (6-mer frequency, TF over GST control)
ETV5
  binding signal: 1.13 fold enrichment (6-mer frequency, TF over GST control)
HSF1
  binding signal: 1.27 fold enrichment (6-mer frequency, TF over GST control)
ELF4
  binding signal: 1.08 fold enrichment (6-mer frequency, TF over GST control)
ELK4
  binding signal: 1.21 fold enrichment (6-mer frequency, TF over GST control)
ELF3
  binding signal: 1.17 fold enrichment (6-mer frequency, TF over GST control)
CRX
  binding signal: 1.76 fold enrichment (6-mer frequency, TF over GST control)
ETV1
  binding signal: 1.19 fold enrichment (6-mer frequency, TF over GST control)
ERF
  binding signal: 1.13 fold enrichment (6-mer frequency, TF over GST control)
ETV3L
  binding signal: 1.06 fold enrichment (6-mer frequency, TF over GST control)
ETS2
  binding signal: 1.08 fold enrichment (6-mer frequency, TF over GST control)
SPDEF
  binding signal: 1.11 fold enrichment (6-mer frequency, TF over GST control)
ETV7
  binding signal: 1.14 fold enrichment (6-mer frequency, TF over GST control)
ELF5
  binding signal: 1.16 fold enrichment (6-mer frequency, TF over GST control)
ETV3
  binding signal: 1.06 fold enrichment (6-mer frequency, TF over GST control)
ETV6
  binding signal: 1.16 fold enrichment (6-mer frequency, TF over GST control)
